Source: PubChem (National Center for Advancing Translational Sciences (NCATS))
AmpC inh no detg: qHTS Inhibitors of AmpC Beta-Lactamase (assay without detergent). Potency, µM (top dose mostly 57.1 µM), without a hit: at the highest dose activity change, negative = inhibition, hits mostly inhibitors. P00811. actives 0.52% (n = 330,000). AmpC nitrocefin hydrolysis, absorbance 480 nm, 0.0001% Triton;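 note: plate controls were no compound for no effect and no enzyme for full effect; nearly all actives have a fitted effect of over 20% in size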
Target sequence (P00811 whole entry, looked up): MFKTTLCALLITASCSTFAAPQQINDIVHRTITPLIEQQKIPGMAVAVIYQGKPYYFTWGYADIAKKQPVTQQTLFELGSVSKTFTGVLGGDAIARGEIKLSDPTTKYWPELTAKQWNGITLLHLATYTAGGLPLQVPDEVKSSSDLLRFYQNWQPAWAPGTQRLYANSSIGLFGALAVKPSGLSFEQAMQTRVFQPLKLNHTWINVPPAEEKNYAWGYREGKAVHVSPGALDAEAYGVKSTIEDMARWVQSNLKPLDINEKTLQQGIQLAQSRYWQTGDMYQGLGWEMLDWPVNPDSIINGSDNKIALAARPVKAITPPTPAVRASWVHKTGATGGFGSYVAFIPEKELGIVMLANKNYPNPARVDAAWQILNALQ
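AmpC (5.3 nM in the dispensed reagent) in 20 mM phosphate pH 7.0 with 0.01% (detergent screen) or 0.0001% Triton X-100 was preincubated with compounds for 15 min at room temperature. Nitrocefin was then added from an 800 uM solution, and hydrolysis was followed at 480 nm.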
AmpC detergent: qHTS Inhibitors of AmpC Beta-Lactamase (assay with detergent). P00811. AmpC hydrolysis of nitrocefin, absorbance 480 nm, 0.01% Triton. Potency, µM (top dose mostly 114 µM), for inactives: at the highest dose activity change, negative = inhibition, actives largely listed as inhibitors. actives 0.041% (n = 370,000). AID 485294, 2010;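 note: 0% = no-compound wells and -100% = no-enzyme wells; nearly all actives have a fitted effect of over 25% in size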
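AmpC (5.3 nM in the dispensed reagent) in 20 mM phosphate pH 7.0 with 0.01% (detergent screen) or 0.0001% Triton X-100 was preincubated with compounds for 15 min at room temperature. Nitrocefin was then added from an 800 uM solution, and hydrolysis was followed at 480 nm.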
Sm TGR inh: qHTS Assay for the Inhibitors of Schistosoma Mansoni Peroxiredoxins | actives 3% (n = 360,000) | AID 485364, 2010 | Schistosoma mansoni thioredoxin glutathione reductase (TGR), Q962Y6 | purified TGR, DTNB reduction, TNB absorbance 405 nm | Potency, µM (series often up to 114 µM), for inactives: at the top dose activity change, negative = inhibition, usual class: inhibitors; note: nearly all actives have a fitted effect of over 60% in size
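TGR 20 nM + NADPH 100 uM (dispensed conc.), cpd preinc 15 min RT; start with NADPH (500 uM addition) then DTNB (15 mM addition). Kinetic TNB absorbance, 405 nm filter. Four-parameter Hill fit across titration.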
Starred values were filed as active, the others as inactive; ? = inconclusive; . = no result shown; ! = not confirmed by another sample; [ ] = remark or other dose. Hits are enriched below; roughly 3.3% of the tested compounds scored in any of these assays. Calls come from the whole dose curve; as a rule, active = well fitted curve in the direction sought with a large enough effect; inconclusive = small, poorly fitted or top-dose-only effect, or another doubt; inactive = no such curve, though single readings can be large; an effect the other way counts as inactive or inconclusive. Unless noted, % is set by controls: 0 for no effect and ±100 for the full control effect; potency is the fitted concentration of half-maximal effect.

SMILES	AmpC inh no detg	AmpC detergent	Sm TGR inh
Cc1ccc(C2=CC(c3ccc(N(C)C)cc3)n3nnnc3N2)cc1 (stereo not drawn)	-21%	-6%	?
CSc1ccc(/C=C/C(=O)c2c(O)cc(C)oc2=O)cc1	28µM*	-11%	-28%
CCc1cc(/C(Cc2ccccn2)=N\Nc2ccccc2)c(O)cc1O	25µM*	-2%	?
Cc1coc2c1c(C)cc1oc(=O)c(CC(=O)NCCc3ccc(Cl)cc3)c(C)c12	.	24%	1%
O=C(O)C1Nc2c(O)cc(Cl)c([N+](=O)[O-])c2C2C=CCC12 (stereo not drawn)	7.1µM*	40µM*	3.5µM*
CCOC(=O)c1c(/N=C/N(C)C)sc(/C=N/Nc2ccccc2)c1-c1ccccc1Cl	-19%	-11%	-10%
CC(OC(=O)/C=C/c1cccs1)C(=O)NC1CCCCC1C (stereo not drawn)	-20%	-1%	?
CC(C)(Oc1ccc(Cl)cc1)C(=O)NCc1ccncc1	-3%	0%	1%
Cc1ccc(NC(=O)/C(C#N)=C/c2cc(C)n(-c3ccc(N4CCOCC4)c([N+](=O)[O-])c3)c2C)c(C)c1	-9%	-7%	0%
COc1cc(C(=O)O/N=C2/C=CC(=O)C(C)=C2C)cc(OC)c1OC	-19%	-10%	-31%
CC(=NCc1ccco1)c1c(O)n(-c2ccc(Cl)cc2)c(=O)[nH]c1=O	-41%	-4%	85%
O=C(NC[P+](=O)O)OCc1ccccc1	-18%	?	-15%
CCOc1ccc(C(=O)N(Cc2ccc(C(C)C)cc2)Cc2ccco2)cc1	.	24%	-1%
Cn1cc(S(=O)(=O)N2CCN(c3ccccc3)CC2)c(=O)n(C)c1=O	40µM*	-14%	6%
O=C(COC(=O)c1cc(S(=O)(=O)N2CCOCC2)ccc1F)NCc1ccco1	-15%	-2%	45µM*
CSc1cccc(NC(=O)CN2CCN(Cc3ccccc3C)S2(=O)=O)c1	.	2%	3%
O=C(c1cn(CCOc2ccc(Cl)cc2)c2ccccc12)C1CCCCC1	.	24%	1%
CC(C)c1nn2c(=O)cc(COC(=O)c3cccc(NC(=O)c4ccccc4F)c3)nc2s1	.	-8%	-5%
Oc1c(CN2CCOCC2)cc(-c2ccccc2)cc1CN1CCOCC1	110%	-1%	6%
COc1ccc2c(c1)c1c(c(=O)n(-c3cc(Cl)ccc3C)c(=O)n1CC(=O)N1CCCC1)n2C	.	23%	4%
O=C(NCc1cccnc1)C1c2ccccc2C(=O)N1Cc1ccccc1 (stereo not drawn)	-5%	1%	-4%
COc1ccc(Cn2c(C(=O)O)c(CNCCc3ccccc3Cl)c3ccc(C)cc32)cc1	.	-2%	4%
CCOc1ccc(OCc2ccc(C(=O)NCC3CCCO3)o2)cc1 (stereo not drawn)	?	-4%	-10%
CN(C)c1ccc(NC(=O)CSC2=Nc3ccccc3C3=NC(CC(=O)NCc4ccc5c(c4)OCO5)C(=O)N23)cc1 (stereo not drawn)	.	-1%	-12%
O=C(c1ccco1)N1CCN(C(=O)C(Cc2ccccc2)NS(=O)(=O)c2cccs2)CC1 (stereo not drawn)	-3%	-15%	25µM*
SMILES	AmpC inh no detg	AmpC detergent	Sm TGR inh
CN1C(=O)/C(=C/c2ccc(Cl)s2)C(=O)NC1=S	-34%	-11%	7.9µM*
C=CCN(CC=C)c1cnn(-c2nc3ccccc3[nH]2)c(=O)c1Cl	1%	0%	-7%
CCS(=O)(=O)c1ccc(N=Nc2ccc(O)c3ncccc23)c(OC)c1	-14%	1%	3%
Cc1cccc(C2Nc3cccc4cccc(c34)N2)c1	-21%	1%	20µM*
CCN(c1ccc(Cl)cc1)S(=O)(=O)c1nnc(NC(=O)c2ccccc2C)s1	.	20%	-6%
O=C(CSc1nnc(Nc2ccccc2)s1)NCc1ccco1	-19%	?	?
CN(Cc1ccco1)S(=O)(=O)c1nnc(NC(=O)c2cccc(Cl)c2)s1	-48%	-8%	7.9µM*!
COc1cc(C=C2C(=O)NC(=O)NC2=O)ccc1OS(=O)(=O)c1ccccc1[N+](=O)[O-]	-16%	-12%	2.8µM*
CCN(c1ccccc1)S(=O)(=O)c1nnc(NC(=O)CC(C)C)s1	-16%	-5%	7%
CC(=O)c1ccc(C(=O)N2CCCC(C(=O)c3ccc(Cl)cc3)C2)s1 (stereo not drawn)	19%	2%	0%
COC(=O)Cn1c(CCC(=O)O)ccc1-c1ccccc1	-29%	?	?
CCCSC1=C(C#N)C(c2cccs2)C(C(=O)Nc2ccccc2)=C(C)N1 (stereo not drawn)	-46%	-14%	35µM*
CCC(C)NC(=O)c1ccc2c(c1)sc1nc(-c3ccc(OC)cc3)cn12 (stereo not drawn)	.	20%	-3%
O=C(N/N=C/c1c(O)n(-c2ccccc2)c(=O)[nH]c1=O)c1ccncc1	-16%	-14%	40µM*
C[C@@H]1CC=C[C@H]2[C@H]1C(=O)N(Cc1ccccc1)[C@H]2c1ccoc1	15%	-11%	20µM*
Cc1ccc(C2=CC(=O)C[C@H](c3ccc(Cl)cc3)C2)cc1	-10%	-3%	-11%
Cc1c2cnn(CC(=O)NCCc3ccccc3)c(=O)c2c(C)n1Cc1ccccc1	.	12%	10%
COC(=O)C(O)(c1ccc(NC(=S)NC(=O)c2ccccc2)cc1)C(F)(F)F (stereo not drawn)	-22%	-15%	28µM*
CCOc1ccc(N2C(=O)CC(Cc3cc(C)cc(C)c3)C2=O)cc1 (stereo not drawn)	20%	-14%	0%
CC1=N/C(=C/c2cccnc2)C(=O)O1	-15%	5%	22µM*
COc1ccc(NC(=O)Cn2c(=O)ccc3cc(S(=O)(=O)N4CCCC4)ccc32)cc1Cl	.	3%	3%
COc1ccc(C2=CC(c3ccc(F)cc3)n3nnnc3N2)cc1 (stereo not drawn)	-22%	?	7%[11.4 µM]
CCC(CC)C(=O)N1c2ccc(F)cc2CCC1C (stereo not drawn)	-8%	?	0%
Cc1ccc(CN(C)C(=O)C2CCCN2C(=O)c2cccs2)o1 (stereo not drawn)	-3%	-18%	7.9µM*
CCCCN(Cc1ccccc1)S(=O)(=O)c1ccc2c(c1)CC(C)N2C(=O)CC (stereo not drawn)	.	0%	-4%
SMILES	AmpC inh no detg	AmpC detergent	Sm TGR inh
COCCCn1c(SCC(=O)NCc2ccccc2)nc2c(sc3ccccc32)c1=O	.	0%	0%
COC(=O)C1=C(C)NC(=S)NC1c1ccc(-c2cc(Cl)ccc2Cl)o1 (stereo not drawn)	?	0%	13µM*
CCOC(=O)c1ccc(NC(=O)CSc2ncc(S(=O)(=O)c3ccc(C)c(Cl)c3)c(=O)[nH]2)cc1	.	?	-4%
O=C(Cc1ccc(Nc2nc(=S)[nH]c3ccccc23)cc1)NC1CCCCC1	-40%[11.4 µM]	-8%	0%
Cc1ccc(NC(=O)COC(=O)C(NS(=O)(=O)c2ccc(Cl)cc2)C(C)O)c(Br)c1 (stereo not drawn)	29%	?	-16%
COc1ccc2[nH]c(=O)c(C(c3nnnn3CC3CCCO3)N3CCc4ccccc4C3)cc2c1 (stereo not drawn)	31%	-13%	?
O=C1CC(N2CCC(O)(c3ccc(Cl)cc3)CC2)C(=O)N1Cc1ccc(N2CCCC2=O)cc1 (stereo not drawn)	-7%	1%	32µM*
